Assay results from PubChem BioAssay (NCATS).
Results filed as inconclusive are left out. Calls of active or inactive are those of the source. Calls come from the whole dose curve; as a rule, active = well fitted inhibition curve with a large enough effect; inconclusive = small, poorly fitted or top-dose-only effect; inactive = flat fitted curve, though single readings scatter.

Tests used:
[1] = qHTS profiling for inhibitors of Plasmodium falciparum proliferation (AID 504749);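 note: 0% = DMSO vehicle and full inhibition = artemisinin control; nearly all actives have a fitted effect of over 60% in size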; conditions: P. falciparum in erythrocytes, SYBR Green DNA, 72 h, at 28.7 µM (top of the series)
How it was run: (§1)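 Three-day growth assay of blood-stage parasites in erythrocytes (0.3% parasitemia, 2.5% hematocrit) at 37 C, 5% CO2, quantified by SYBR Green DNA staining after overnight detergent lysis.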

[2] = system: 3D7; experiment: as above; conditions: P. falciparum in erythrocytes, SYBR Green DNA, 72 h; series mostly up to 28.7 µM
How it was run: as §1

[3] = system: 7G8; experiment: as above; conditions: P. falciparum in erythrocytes, SYBR Green DNA, 72 h; series mostly up to 28.7 µM
How it was run: as §1

[4] = system: AA1029; experiment: as above; conditions: P. falciparum in erythrocytes, SYBR Green DNA, 72 h; series mostly up to 28.7 µM
How it was run: as §1

[5] = system: AS120; experiment: as above; conditions: P. falciparum in erythrocytes, SYBR Green DNA, 72 h; series mostly up to 28.7 µM
How it was run: as §1

[6] = system: ATS189; experiment: as above; conditions: P. falciparum in erythrocytes, SYBR Green DNA, 72 h; series mostly up to 28.7 µM
How it was run: as §1

[7] = system: ATS95; experiment: as above; conditions: P. falciparum in erythrocytes, SYBR Green DNA, 72 h; series mostly up to 28.7 µM
How it was run: as §1

[8] = system: C2A; experiment: as above; conditions: P. falciparum in erythrocytes, SYBR Green DNA, 72 h; series mostly up to 28.7 µM
How it was run: as §1

[9] = system: CP185; experiment: as above; conditions: P. falciparum in erythrocytes, SYBR Green DNA, 72 h; series mostly up to 28.7 µM
How it was run: as §1

[10] = system: CP191; experiment: as above; conditions: P. falciparum in erythrocytes, SYBR Green DNA, 72 h; series mostly up to 28.7 µM
How it was run: as §1

[11] = system: CP192; experiment: as above; conditions: P. falciparum in erythrocytes, SYBR Green DNA, 72 h; series mostly up to 28.7 µM
How it was run: as §1

[12] = system: CP194; experiment: as above; conditions: P. falciparum in erythrocytes, SYBR Green DNA, 72 h; series mostly up to 28.7 µM
How it was run: as §1

[13] = system: CP201; experiment: as above; conditions: P. falciparum in erythrocytes, SYBR Green DNA, 72 h; series mostly up to 28.7 µM
How it was run: as §1

[14] = system: CP203; experiment: as above; conditions: P. falciparum in erythrocytes, SYBR Green DNA, 72 h; series mostly up to 28.7 µM
How it was run: as §1

[15] = system: CP211; experiment: as above; conditions: P. falciparum in erythrocytes, SYBR Green DNA, 72 h; series mostly up to 28.7 µM
How it was run: as §1

[16] = system: CP215; experiment: as above; conditions: P. falciparum in erythrocytes, SYBR Green DNA, 72 h; series mostly up to 28.7 µM
How it was run: as §1

[17] = system: CP217; experiment: as above; conditions: P. falciparum in erythrocytes, SYBR Green DNA, 72 h; series mostly up to 28.7 µM
How it was run: as §1

[18] = system: CP237; experiment: as above; conditions: P. falciparum in erythrocytes, SYBR Green DNA, 72 h; series mostly up to 28.7 µM
How it was run: as §1

[19] = system: CP238; experiment: as above; conditions: P. falciparum in erythrocytes, SYBR Green DNA, 72 h; series mostly up to 28.7 µM
How it was run: as §1

[20] = system: CP247; experiment: as above; conditions: P. falciparum in erythrocytes, SYBR Green DNA, 72 h; series mostly up to 28.7 µM
How it was run: as §1

CC1(C)S[C@@H]2[C@H](NC(=O)C3(N)CCCCC3)C(=O)N2[C@H]1C(=O)O
inactive: activity, negative = inhibition ([1]; parasite line A) 1.02% | activity, negative = inhibition ([1]; parasite line B) 10.4% | Potency [2] | Potency [3] | Potency [4] | Potency [5] | Potency [6] | Potency [7] | Potency [8] | Potency [9] | Potency [10] | Potency [11] | Potency [12] | Potency [13] | Potency [14] | Potency [15] | Potency [16] | Potency [17] | Potency [18] | Potency [19] | Potency [20]

CN1C(=O)C[C@@H](C(=O)N[C@@H](Cc2cnc[nH]2)C(=O)N2CCC[C@H]2C(N)=O)NC1=O
inactive: activity, negative = inhibition ([1]; parasite line A) 13.6% | activity, negative = inhibition ([1]; parasite line B) -7.4% | Potency [2] | Potency [3] | Potency [4] | Potency [5] | Potency [6] | Potency [7] | Potency [8] | Potency [9] | Potency [10] | Potency [11] | Potency [12] | Potency [13] | Potency [14] | Potency [15] | Potency [16] | Potency [17] | Potency [18] | Potency [19] | Potency [20]

NCC(O)CC(=O)O (configuration not stated)
inactive: activity, negative = inhibition ([1]; parasite line A) 13% | activity, negative = inhibition ([1]; parasite line B) 3.91% | Potency [2] | Potency [3] | Potency [4] | Potency [5] | Potency [6] | Potency [7] | Potency [8] | Potency [9] | Potency [10] | Potency [11] | Potency [12] | Potency [13] | Potency [14] | Potency [15] | Potency [16] | Potency [17] | Potency [18] | Potency [19] | Potency [20]

CN[C@@H]1[C@H](O[C@H]2[C@H](O[C@H]3[C@H](O)[C@@H](O)[C@H](N=C(N)N)[C@@H](O)[C@@H]3N=C(N)N)O[C@@H](C)[C@]2(O)C=O)O[C@@H](CO)[C@H](O)[C@H]1O
inactive: activity, negative = inhibition ([1]; parasite line A) 5.41% | activity, negative = inhibition ([1]; parasite line B) 15.5% | Potency [2] | Potency [3] | Potency [4] | Potency [5] | Potency [6] | Potency [7] | Potency [8] | Potency [9] | Potency [10] | Potency [11] | Potency [12] | Potency [13] | Potency [14] | Potency [15] | Potency [16] | Potency [17] | Potency [18] | Potency [19] | Potency [20]

N[C@H](CC(=O)O)C(=O)O
inactive: activity, negative = inhibition ([1]; parasite line A) 6.17% | activity, negative = inhibition ([1]; parasite line B) 8.93% | Potency [2] | Potency [3] | Potency [4] | Potency [5] | Potency [6] | Potency [7] | Potency [8] | Potency [9] | Potency [10] | Potency [11] | Potency [12] | Potency [13] | Potency [14] | Potency [15] | Potency [16] | Potency [17] | Potency [18] | Potency [19] | Potency [20]

CC(O)CN(C)C (configuration not stated)
inactive: activity, negative = inhibition ([1]; parasite line A) 11.7% | activity, negative = inhibition ([1]; parasite line B) -4.96% | Potency [2] | Potency [3] | Potency [4] | Potency [5] | Potency [6] | Potency [7] | Potency [8] | Potency [9] | Potency [10] | Potency [11] | Potency [12] | Potency [13] | Potency [14] | Potency [15] | Potency [16] | Potency [17] | Potency [18] | Potency [19] | Potency [20]

C[Si](C)(C)O[Si](C)(C)C
inactive: activity, negative = inhibition ([1]; parasite line A) 4.89% | activity, negative = inhibition ([1]; parasite line B) 10.8% | Potency [2] | Potency [3] | Potency [4] | Potency [5] | Potency [6] | Potency [7] | Potency [8] | Potency [9] | Potency [10] | Potency [11] | Potency [12] | Potency [13] | Potency [14] | Potency [15] | Potency [16] | Potency [17] | Potency [18] | Potency [19] | Potency [20]

CCCC(=O)O
inactive: activity, negative = inhibition ([1]; parasite line A) 7.39% | activity, negative = inhibition ([1]; parasite line B) 16.4% | Potency [2] | Potency [3] | Potency [4] | Potency [5] | Potency [6] | Potency [7] | Potency [8] | Potency [9] | Potency [10] | Potency [11] | Potency [12] | Potency [13] | Potency [14] | Potency [15] | Potency [16] | Potency [17] | Potency [18] | Potency [19] | Potency [20]

CC1=CC(=O)NS(=O)(=O)O1
inactive: activity, negative = inhibition ([1]; parasite line A) 0.853% | activity, negative = inhibition ([1]; parasite line B) 6.07% | Potency [2] | Potency [3] | Potency [4] | Potency [5] | Potency [6] | Potency [7] | Potency [8] | Potency [9] | Potency [10] | Potency [11] | Potency [12] | Potency [13] | Potency [14] | Potency [15] | Potency [16] | Potency [17] | Potency [18] | Potency [19] | Potency [20]

O=C(O)CCCC/C=C(\c1ccccc1)c1cccnc1
inactive: activity, negative = inhibition ([1]; parasite line A) 3.33% | activity, negative = inhibition ([1]; parasite line B) 8.41% | Potency [2] | Potency [3] | Potency [4] | Potency [5] | Potency [6] | Potency [7] | Potency [8] | Potency [9] | Potency [10] | Potency [11] | Potency [12] | Potency [13] | Potency [14] | Potency [15] | Potency [16] | Potency [17] | Potency [18] | Potency [19] | Potency [20]

O=C(NCCNCC(O)COc1ccc(O)cc1)N1CCOCC1 (configuration not stated)
inactive: activity, negative = inhibition ([1]; parasite line A) 8.13% | activity, negative = inhibition ([1]; parasite line B) 8.21% | Potency [2] | Potency [3] | Potency [4] | Potency [5] | Potency [6] | Potency [7] | Potency [8] | Potency [9] | Potency [10] | Potency [11] | Potency [12] | Potency [13] | Potency [14] | Potency [15] | Potency [16] | Potency [17] | Potency [18] | Potency [19] | Potency [20]

CCc1ncnc2cc(OC)c(OC)cc12
inactive: activity, negative = inhibition ([1]; parasite line A) -5.32% | activity, negative = inhibition ([1]; parasite line B) 10.1% | Potency [2] | Potency [3] | Potency [4] | Potency [5] | Potency [6] | Potency [7] | Potency [8] | Potency [9] | Potency [10] | Potency [11] | Potency [12] | Potency [13] | Potency [14] | Potency [15] | Potency [16] | Potency [17] | Potency [18] | Potency [19] | Potency [20]
